“And” between values parts separate entries of the source, which are not always exact repeats. Equal entries are not always repeated. Out of some 16,000 compounds screened, about 5,700 (36%) were called active. Inconclusive results (about 24%) are left out. The call rests on the fitted dose curve; in most records, active means well fitted curve in the direction sought with a large enough effect; inconclusive means small, poorly fitted or top-dose-only effect, or effect the other way; inactive means no such curve, though single readings can be large or run the other way. The list shows a part of the results.
What follows are compounds tested against Cytochrome P450 1A2 (Homo sapiens) (UniProt P05177) (assay: Cytochrome panel assay with activity outcomes). Conditions: recombinant CYP, pro-luciferin dealkylation, luminescence, p450-cyp1a2; series mostly up to 57.1 µM; activity, negative = inhibition: at the top concentration.
Chain of Cytochrome P450 1A2 (Homo sapiens) (P05177 whole entry, looked up): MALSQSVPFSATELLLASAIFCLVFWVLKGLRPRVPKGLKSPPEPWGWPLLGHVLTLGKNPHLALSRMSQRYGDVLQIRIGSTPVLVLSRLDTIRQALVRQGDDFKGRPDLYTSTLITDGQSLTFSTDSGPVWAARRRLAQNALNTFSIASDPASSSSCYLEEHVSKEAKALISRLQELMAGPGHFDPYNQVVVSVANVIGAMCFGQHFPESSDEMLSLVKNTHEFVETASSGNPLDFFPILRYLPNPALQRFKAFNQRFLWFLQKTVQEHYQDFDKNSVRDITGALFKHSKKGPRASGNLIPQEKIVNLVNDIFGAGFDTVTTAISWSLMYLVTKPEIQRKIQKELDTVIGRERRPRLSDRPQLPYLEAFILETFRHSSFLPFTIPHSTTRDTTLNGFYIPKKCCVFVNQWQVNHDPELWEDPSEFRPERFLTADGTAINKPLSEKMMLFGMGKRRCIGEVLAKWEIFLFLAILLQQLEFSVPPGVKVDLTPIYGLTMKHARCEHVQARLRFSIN
On the % scale 0 is the no-effect control and ±100 the full control effect.

| Compound | activity, negative = inhibition | AC50 |
| --- | --- | --- |
| COc1cc(C(=O)NCc2cccc3ccccc23)cc(Cl)c1OC |  | 10000 nM (active) |
| COc1cc(C)c(Br)cc1S(=O)(=O)NCc1ccccc1 |  | 10000 nM (active) |
| Cc1ccc(SCc2[nH]nc3c2C(C(C)C)C(C#N)=C(N)O3)cc1 (configuration not stated) |  | 12600 nM (active) |
| C[C@H](CN(C)C)C(=O)c1ccccc1C(=O)O | -5.91% [at 11.4 µM] (inactive) |  |
| O=c1c(O)c(-c2cc(O)c(O)c(O)c2)oc2cc(O)cc(O)c12 |  | 5010 nM (active) |
| O=C(/C=C/c1ccc(Cl)cc1)NCCN1CCOCC1 | -28.6% (inactive) |  |
| CS[C@]12C(=O)C[C@]3(C)[C@@H](CC[C@@]3(O)C(=O)CO)[C@@H]1CCC1=CC(=O)CC[C@]12C | -24.3% [at 2.29 µM] (inactive) |  |
| Cc1nn2c([nH]c(=O)c3ccccc32)c1C=O |  | 2510 nM (active) |
| Cc1cc2c(nc1C)CCCN2C[C@H](O)CN1CCCc2nc(-c3ccc(Br)cc3)ccc21 | 3.9% [at 11.4 µM] (inactive) and 2.86% [at 11.4 µM] (inactive) |  |
| CCCNC(=O)OC[C@@H]1O[C@H](CCO/N=C(\C)CCN2CCCCc3nc(C)c(C)cc32)C=C[C@@H]1Oc1ccc(OC)cc1 | 3.81% [at 11.4 µM] (inactive) |  |
| Cc1cnc(CNc2ncnc3ccc(-c4ccc5c(c4)OCO5)cc23)cn1 |  | 398 nM (active) |
| O=C(CSc1nnc(-c2ccncc2)n1Cc1ccccc1)Nc1nccs1 |  | 11200 nM (active) |
| COC(=O)CNC(=O)CN1C(=O)N(c2ccccc2)C(N(O)C(=O)Nc2ccccc2)C1(C)C (configuration not stated) | -12.4% (inactive) |  |
| COc1ccc(N2CCN(C(=S)Nc3cc(C)cc(C)c3)CC2)cc1 | -5.23% (inactive) |  |
| [O-][N+]1(CC[N+]2([O-])CCCCC2)CCCCC1 | -3.29% [at 11.4 µM] (inactive) |  |
| Cc1ccccc1-c1cncnc1NCc1cccs1 |  | 3160 nM (active) |
| Cc1ccc(C(=O)NNC(=O)CSc2nnc3c(n2)[nH]c2ccc(F)cc23)cc1 | -20.5% (inactive) |  |
| Cc1ccccc1C(C(=O)NCc1ccccc1)N(Cc1ccco1)C(=O)c1ccccn1 (configuration not stated) | -0.421% (inactive) |  |
| CCNc1ncc2nc(-c3ccc(Cl)cc3)c(=O)n(C)c2n1 |  | 398 nM (active) |
| O=[N+]([O-])c1ccc(C=Nc2ccc(Cl)cc2Cl)s1 |  | 2000 nM (active) |
| Cc1noc(C)c1-c1ccc2ncnc(N(C)Cc3ccco3)c2c1 |  | 2510 nM (active) |
| COc1cc(NC(=O)c2ccc(COCC(F)(F)F)cc2)cc(OC)c1OC | -21.6% (inactive) |  |

| Compound | activity, negative = inhibition | AC50 |
| --- | --- | --- |
| c1ccc(-c2nc3ccccn3c2NCc2ccc3c(c2)OCO3)cc1 |  | 1780 nM (active) |
| COc1ccc(C(=O)N2CCC3(CCCN(CC(C)C)C3)CC2)cc1 |  | inactive |
| COc1ccc(CCN(C)CCC(=O)Nc2c(C)cc(C)cc2C)cc1OC | 1.14% (inactive) |  |
| O[C@H](COc1ccccc1)CN1CCCCC1 | -3.85% [at 11.4 µM] (inactive) |  |
| N#Cc1cccc(-c2nc(Nc3ccncc3)c3ccccc3n2)c1 |  | 631 nM (active) |
| CO[C@@H]1COC(=O)[C@@H](CCSC)NC(=O)C/C=C\[C@@H](C)COC(=O)[C@H](C)NC(=O)C/C=C\[C@H]1C | -5.08% [at 11.4 µM] (inactive) |  |
| Cc1cccc(C)c1NC(=O)C(c1ccccc1)N1CCC1=O (configuration not stated) | -1.16% (inactive) |  |
| O=C(CC(c1ccccc1)c1ccccc1)NCC1CCCO1 (configuration not stated) | 0.353% (inactive) |  |
| O=C(O)Cc1cccnc1 | -13.8% [at 11.4 µM] (inactive) |  |
| C1CCC(N=C(NC23CC4CC(CC(C4)C2)C3)N2CCOCC2)CC1 | -10.6% (inactive) |  |
| CC1CCCC(NC(=O)CCn2c(=O)oc3ccccc32)C1C (configuration not stated) | -15.5% (inactive) |  |
| Cc1cc(NC(=O)CSc2n[nH]c(-c3cccs3)n2)no1 |  | 2510 nM (active) |
| COc1cnc(-c2ccccc2)nc1Oc1cccc(C)c1 |  | 3160 nM (active) |
| Cc1cc(OC(=O)c2cc(F)c(F)cc2Cl)nc(C)n1 | -0.707% (inactive) |  |
| C=CC[C@@H]1C=C[C@@H](O/N=C\c2ccc(C(=O)N3[C@H](c4ccc(C)cc4)[C@@H](C)CC[C@H]3C(=O)OC)cc2)[C@@H](CO)O1 | -12.6% [at 11.4 µM] (inactive) |  |
| Cc1cccc(NC2(C(F)(F)F)N=C(c3ccccc3)NC2=O)n1 (configuration not stated) | -7.41% (inactive) |  |
| COc1cc(OC)c2nc(C)c3c(c2c1)N(c1ccc(O)cc1)CC3 |  | 2240 nM (active) |
| Clc1ccccc1-c1nccc(-n2ccnc2)n1 |  | 158 nM (active) |
| Cn1c(=O)c(-c2ccc(F)c(F)c2)nc2cncnc21 |  | 158 nM (active) |
| Cc1[nH]n(C(C)(C)C)c(=O)c1Sc1ccc(Cl)cc1 | -0.437% (inactive) |  |
| CNc1ccnc(-c2ccccc2C)n1 |  | 5010 nM (active) |
| O=C(O)c1cc2cc(Cc3cccnc3)ccc2o1 | -13.4% (inactive) |  |

| Compound | activity, negative = inhibition | AC50 |
| --- | --- | --- |
| CC(=O)OC[C@@H]1O[C@@H](O/N=C2/C[C@@H](O)[C@@H](O)[C@@H]3[C@@H]4C(=O)N(C5CCCCC5)C(=O)[C@H]4CC[C@@H]23)[C@H](OC(C)=O)[C@H](OC(C)=O)[C@@H]1OC(C)=O | 0.189% [at 11.4 µM] (inactive) |  |
| CC1=C/C(=N/O)C([C@H]2C=C(C)CC(C)(C)[C@@H]2O)C(C)(C)C1 (some centres not stated) | -5.85% [at 11.4 µM] (inactive) |  |
| CN(Cc1ccco1)c1cc(-c2ccc3c(c2)OCO3)ncn1 |  | 501 nM (active) |
| Cc1ccc(S(=O)(=O)N2CCN(Cc3ccccc3C(F)(F)F)CC2)cc1 | -21.7% (inactive) |  |
| COc1ccc(O)c(/C=N/NC(=O)CSc2nnc(C)n2-c2ccccc2)c1 | -4.22% (inactive) |  |
| S=C1N(c2ccccc2)C(c2ccc(Cl)cc2)N2CCCN12 (configuration not stated) |  | 4470 nM (active) |
| COc1ccc(OC)c(NC(=O)C(CC(=O)O)NCc2ccco2)c1 (configuration not stated) | -20.7% (inactive) |  |
| COc1ncc2nc(-c3cc(F)cc(F)c3)c(=O)n(CCC#N)c2n1 |  | 6310 nM (active) |
| O=C(c1cnccn1)N1CCC2(CC1)CCN(c1ccccn1)CC2 | -13.1% (inactive) |  |
| CCc1ccc(NC(=O)CSc2nc3cc(C(=O)OC)ccc3c(=O)n2Cc2ccco2)cc1 | -27.9% (inactive) |  |
| O=C(NNS(=O)(=O)c1ccc(Cl)cc1)C1CCN(Cc2ccccc2)CC1 | 2.88% (inactive) |  |
| CCc1nnc(NC(=O)CCC(=O)NCc2ccccc2OC)s1 | 11% (inactive) |  |
| O=C(NC(=S)NNC(=O)c1cccs1)c1ccco1 | 12.9% (inactive) |  |
| N#Cc1c(-c2ccccc2)nc2n(c1=O)CCS2 |  | 3160 nM (active) |
| CN1CCN(c2ccc([N+](=O)[O-])cc2NC(=O)c2ccccc2Cl)CC1 | -10.4% (inactive) |  |
| Cc1ccc(S(=O)(=O)NC(=O)Nc2ncn[nH]2)cc1 | -21.4% [at 2.29 µM] (inactive) |  |
| NC(=O)c1ccccc1-c1nc(-n2ccnc2)c2ccccc2n1 |  | 2510 nM (active) |
| O=C(O)CC1(CC(=O)O)Nc2ccccc2SC1=O | 2.04% [at 2.29 µM] (inactive) |  |
| Cn1c(SCC(=O)c2ccc3c(c2)Cc2ccccc2-3)nnc1-c1ccccc1 |  | 6310 nM (active) |
| CC(C)=CCC/C(C)=C/CO/N=C1/C[C@@H](O)[C@@H](O)[C@@H]2[C@@H]3C(=O)N(C(C)(C)C)C(=O)[C@H]3CC[C@@H]12 | -0.662% [at 11.4 µM] (inactive) |  |
| Cc1ccc(-c2nn(-c3ccccc3)cc2CSC(=N)N)cc1 |  | 12600 nM (active) |
| NCCSc1nc2ccccc2s1 |  | 316 nM (active) |

| Compound | activity, negative = inhibition | AC50 |
| --- | --- | --- |
| O=C(Nc1cccc(F)c1)N1CCC2(CC1)CCN(C(=O)c1cnccn1)CC2 | 4.45% (inactive) |  |
| COC(=O)c1ccc(NC(=O)c2cc3sccc3n2C)cc1 |  | 8910 nM (active) |
| c1ccc(NCCSc2nc3ccccc3s2)cc1 |  | 501 nM (active) |
| Cc1sc2c(c1C)c(=O)n(-c1ccccc1)c1nnc(C)n21 | -26.4% (inactive) |  |
| CO[C@H]1COC(=O)C/C=C\[C@@H](C)COC(=O)[C@@H](OCc2ccccc2)/C=C\[C@@H]1C | -1.45% [at 11.4 µM] (inactive) |  |
| CC(=O)c1cc2ccccc2oc1=O |  | 200 nM (active) |
| Nc1cc(-c2nn[nH]n2)ccc1F | 10.3% (inactive) |  |
| CC1CCN(C(NC(=O)c2ccco2)C(=O)c2ccccc2)CC1 (configuration not stated) |  | 14100 nM (active) |
| Cc1nc2nc(C)c(CCC(=O)NCCCN3CCN(c4cccc(Cl)c4)CC3)c(C)n2n1 | -27.2% (inactive) |  |
| C(=N\Nc1nc(Nc2ccccc2)nc(N2CCOCC2)n1)/c1c[nH]c2ccccc12 |  | 10000 nM (active) |
| O=c1[nH]c2ccccc2c2ccccc12 |  | 251 nM (active) |
| O=c1[nH]cc(CS(=O)(=O)Cc2c[nH]c(=O)[nH]c2=O)c(=O)[nH]1 | -24.4% [at 11.4 µM] (inactive) |  |
| CCc1sc(-c2c(C#N)c(N)nc3c2CCCCCC3)cc1[N+](=O)[O-] |  | 2000 nM (active) |
| O=C(/C=C/c1ccc2c(c1)OCO2)NCCSCc1cccc(Cl)c1 |  | 4470 nM (active) |
| CCCCOC(=O)Nc1ccc(C)c(Cl)c1 |  | 4470 nM (active) |
| CSC1(SC2=NCCN2)SC2(NCCN2)S1 |  | 398 nM (active) |
| CCN1C(=O)[C@@H]2[C@H]3C(=CC[C@H]2C1=O)C(=O)[C@H]1OC1[C@H]3O (some centres not stated) | -3.23% [at 11.4 µM] (inactive) |  |
| Nc1ccc(N2C(=O)c3ccccc3C2=O)c(Cl)c1 | -17.8% (inactive) |  |
| O=C(NNC(=S)Nc1ccccc1)c1ccco1 | 0.324% (inactive) |  |
| CN(C)Cc1ccc(O)c(CN(C)C)n1 | -8.37% [at 11.4 µM] (inactive) |  |
| O=C1CCCCCC1C1(O)C(=O)Nc2ccc(Br)cc21 (configuration not stated) | -18.8% (inactive) |  |

Source: PubChem BioAssay AID1851 (National Center for Advancing Translational Sciences (NCATS), 2009)
